This is part of a sample that, as a whole, favours compounds with a hit. Of some 83,000 tested, about 20% had one in any assay.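 Activity criterion: percent growth below 10, measured after cells in 96-well plates were exposed to a single compound concentration for 48 hours.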 Unmarked numbers belong to inactive results. Activity calls are given as the source filed them.
Key:
Assay in all cases: NCI-60 one-dose screen, 48 h (100 = growth as untreated, 0 = no growth, -100 = all killed)
Details in all cases: 10 µM unless noted
SK-MEL-2 melanoma = tested on: SK-MEL-2 melanoma
EKVX NSCLC = tested on: EKVX NSCLC
SN12C renal = tested on: SN12C renal
UO-31 renal = tested on: UO-31 renal
TK-10 renal = tested on: TK-10 renal
ACHN renal = tested on: ACHN renal
A498 renal = tested on: A498 renal
CCRF-CEM leukemia = tested on: CCRF-CEM leukemia
MOLT-4 leukemia = tested on: MOLT-4 leukemia

Compound | growth (SK-MEL-2 melanoma) | growth (EKVX NSCLC) | growth (SN12C renal) | growth (UO-31 renal) | growth (TK-10 renal) | growth (ACHN renal) | growth (A498 renal) | growth (CCRF-CEM leukemia) | growth (MOLT-4 leukemia)
CCC1S/C(=N\N=C(/C)c2ccco2)N(c2ccccc2)C1=O (stereo not given) | 112% | 109% | 141% | 94.8% | 79.4% | 110% | 160% | -58.4% (active) | 78.7%
COc1ccc(-c2cnc(-c3ccc(F)cc3)[nH]2)cc1 | 113% | 90.7% | 99% | 84.5% | 230% | 105% | 97.1% | -48.2% (active) | 54.7%
O=C1c2ccccc2C(=O)c2c(NCCN=Cc3c(O)ccc4ccccc34)cccc21 | 107% | 73.3% | 85.2% | 49.9% | 94.2% | 65.3% | 80.7% | -46.1% (active) | 76.9%
CN(C)c1ccc(/C=N/n2c(-c3cc(F)c(Cl)cc3Cl)nn(CN3CCOCC3)c2=S)cc1 | 104% | 107% | 103% | 69.1% | 107% | 98.6% | 77.9% | 92.4% | 88.8%
FC(F)(F)c1cn(CCN2CCOCC2)c2ncnc(Cl)c12 | 41.3% | 92.6% | 71.2% | -85.5% (active) | 113% | 64.7% | 105% | 12.3% | 40.4%
O=C(Nc1ccc(F)cc1)Nc1ccc(Br)c(C(F)(F)F)c1 | -11.1% (active) | 7.24% (active) | 11.3% | 7.01% (active) | 10.4% | 2.25% (active) | 4.62% (active) | 6.73% (active) | 12.8%
C=C1C(=O)O[C@H]2[C@H]1CC/C(COC(=O)c1ccc(C#N)cc1)=C\CC[C@@]1(C)O[C@@H]21 | 37.9% | 16% | 17.4% | -1.25% (active) | 40.2% | 0.811% (active) | 99.7% | -25.8% (active) | -29.3% (active)
O=C1CN(CCN2CC(=O)NC(=O)C2)CC(=O)N1 | 113% | 84.4% | 104% | 71.8% | 107% | 103% | 103% | 107% | 28.5%
O=C1OC(c2ccc(-c3ccccc3)cc2)=C/C1=C/C=C/c1ccccc1 | 114% | 102% | 99.9% | 80% | 107% | 102% | 84.4% | 24.2% | 98.5%
O=C(Cn1c2ccccc2c2ccncc21)N/N=C/c1c[nH]c2ccccc12 | 95.3% | 91.2% | 38.8% | 103% | 113% | 77.7% | 104% | 43.8% | 53.4%
CCOc1cccc(Nc2nc(N)nc3[nH]c4ccc(O)cc4c23)c1 | 90.2% | 27.8% | 54.1% | 36.4% | 27.2% | 40.8% | 51% | 61.7% | 53.9%
O=[N+]([O-])c1ccc(NS(=O)(=O)c2ccccc2)c2ccccc12 | 12.1% | 38.2% | 44.5% | 25.5% | 53.1% | 63.6% | 35.9% | 40.3% | 38%
OCc1cnccc1NC12CC3CC(CC(C3)C1)C2 | 95.1% | 103% | 105% | 90.1% | 99.1% | 101% | 94.7% | 95.9% | 88.8%
C=C1C(=O)O[C@H]2[C@H]1CC/C(CNC(=O)/C1=C/CC[C@@]3(C)O[C@H]3[C@H]3OC(=O)C(=C)[C@@H]3CC1)=C\CC[C@@]1(C)O[C@@H]21 | 88.7% | 86.2% | 96.7% | 95.5% | 102% | 97.6% | 94.6% | 42.6% | 93.5%
COc1ccc(C2=NN(C(=O)COc3ccc(Cl)cc3)C(O)(c3cc(F)c(Cl)cc3Cl)C2)cc1OC (stereo not given) | 68.3% | 61.6% | 19.8% | -86.6% (active) | 16% | 5.24% (active) | 141% | -62.1% (active) | -32% (active)
COc1cc(-c2nc3ccccc3s2)ccc1OCc1nc2n(n1)S(=O)(=O)c1ccccc1N2c1ccccc1 | 98.5% | 95.4% | 108% | 82.4% | 121% | 107% | 100% | 112% | 80.5%
CC(C)(C)OC(=O)N1CC(Cn2cc(C(F)(F)F)c3c(Cl)ncnc32)C1 | -77.4% (active) | 50.3% | -25.4% (active) | -95.1% (active) | 115% | 73.5% | 34.2% | -26.6% (active) | -37.5% (active)
CCCCCn1ncc(-c2c(O)c(O)cc3c(O)c(-c4c(C)cc5c(-c6cnn(CCCCC)n6)c(O)c(O)cc5c4O)c(C)cc23)n1 | 3.71% (active) | 9.87% (active) | 18.6% | -49.5% (active) | 10.2% | 6.56% (active) | 53% | 1.09% (active) | 6.44% (active)
O=C(N/N=C/c1ccccc1O)c1ccccc1O | 61.1% | 37.5% | 41% | 3.31% (active) | 42.4% | 16.7% | 99.6% | 12.7% | 19.3%
CC(C(=O)O)N1C(N)=NNC1c1ccccc1O (stereo not given) | 99.7% | 50.6% | 93.4% | 66.3% | 148% | 87.3% | 98.8% | 82.7% | 68.1%
CN(C)c1ccc(/C=N/N=C(N)N)cc1 | 78.6% | 89.3% | 82.3% | 72.5% | 106% | 98.5% | 17.7% | 104% | 83.2%
Cc1[nH]n(C(=O)c2ccncc2)c(=O)c1N=Nc1ccc(S(=O)(=O)Nc2ccncn2)cc1 | 116% | 94.4% | 97% | 85.1% | 101% | 104% | 111% | -33.9% (active) | 102%
Nc1nc(=S)ss1 | 109% | 108% | 97.7% | 95.4% | 108% | 109% | 92.5% | 109% | 90.4%
O=C(O)c1ccc2nc(-c3ccc(OCCCCCOc4ccc(-c5nc6ccc(C(=O)O)cc6[nH]5)cc4)cc3)[nH]c2c1 | 101% | 113% | 62.2% | 90.5% | -2.6% (active) | 98.4% | 53.6% | 76.1% | 87.7%
CC1(C)N=C(N)N=C(N)N1c1cccc(CCCCc2ccccc2)c1 | 7.3% (active) | 7.11% (active) | 9.06% (active) | 27.2% | 17.9% | 33% | 61.7% | 7.35% (active) | -35.9% (active)
Cc1ccc2oc(=O)cc(C3C(C#N)=C(N)Oc4c3ccc3ccccc43)c2c1 (stereo not given) | 66.2% | 77.6% | 92.6% | 72.3% | 91.9% | 99% | 89.1% | 81.9% | 46.3%
Clc1ccc(OCc2nc(-c3ccccc3)n[nH]2)c(Cl)c1 | 103% | 93.8% | 96.6% | 77.1% | 122% | 98% | 104% | 85.9% | 98.7%
COc1cc(NC(C)CCCN2C(=O)c3ccccc3C2=O)c2nccc(C)c2c1OC (stereo not given) | 87.6% | 98.4% | 126% | 80.9% | 122% | 110% | 92.9% | -14.2% (active) | -44.2% (active)
Clc1ccc2c(NCCNc3nc(Cl)nc4ccccc34)ccnc2c1 | -73.2% (active) | -9.06% (active) | -76.6% (active) | -95.6% (active) | -79.3% (active) | -97.7% (active) | 92.3% | -58.7% (active) | -52.4% (active)
CCC(N)(C(=O)O)c1ccc(F)cc1 (stereo not given) | 98% | 104% | 102% | 98.5% | 95.5% | 114% | 117% | 94.8% | 90.1%

Source: PubChem BioAssay (NCI)
